The list is not random: actives were taken first. Their share in the collection is about 7.5%.
SMN2 splice enh: SMN2 splice variant enhancement; HEK293 SMN2-luciferase splicing reporter, luminescence, 30-36 h; Potency, µM (titrated, usually from 46.1 µM), without a hit: top-dose activity change, positive = activation, most hits filed as activators; actives 2.8% (n = 210,000); AID 1458; note: % of control where 0% means no effect; nearly all actives have a fitted effect of over 55% in size
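HEK293 cells carry an SMN2 […]–luciferase reporter in which exon 7 inclusion puts luciferase in frame. Cells were plated 10-12 h before compound addition, then incubated 30-36 h at 37C. ONE-Glo luminescence was read; sodium butyrate at 4.5 mM final served as control.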
Rab9 promoter act: Rab9 promoter activation; Huh7 Rab9 promoter-luciferase reporter, luminescence, 24 h; Potency, µM (top dose mostly 9.22 µM), without a hit: at the top dose activation, negative = inhibition, actives largely listed as activators; actives 2.8% (n = 320,000); AID 485297; note: % of control where 0% means no effect; nearly all actives have a fitted effect of over 60% in size
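Stable Rab9-luc Huh7, 1500 cells/well, 2 h settle; cmpd in DMSO, 24 h, 37 °C/5% CO2; luciferase reagent 10 min RT; luminescence.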
FLuc modulator: firefly luciferase modulation, counter-screen for miR-21 project | P08659 | purified FLuc, Km substrates, luminescence inhibition | Potency, µM (series often up to 57.5 µM), without a hit: at the top dose activity change, negative = inhibition, most hits filed as inhibitors | actives 6.9% (n = 360,000) | AID 588342;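 note: plate controls were vehicle for no effect and reference inhibitor for full effect; nearly all actives have a fitted effect of over 55% in size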
Target sequence (P08659 whole entry, looked up): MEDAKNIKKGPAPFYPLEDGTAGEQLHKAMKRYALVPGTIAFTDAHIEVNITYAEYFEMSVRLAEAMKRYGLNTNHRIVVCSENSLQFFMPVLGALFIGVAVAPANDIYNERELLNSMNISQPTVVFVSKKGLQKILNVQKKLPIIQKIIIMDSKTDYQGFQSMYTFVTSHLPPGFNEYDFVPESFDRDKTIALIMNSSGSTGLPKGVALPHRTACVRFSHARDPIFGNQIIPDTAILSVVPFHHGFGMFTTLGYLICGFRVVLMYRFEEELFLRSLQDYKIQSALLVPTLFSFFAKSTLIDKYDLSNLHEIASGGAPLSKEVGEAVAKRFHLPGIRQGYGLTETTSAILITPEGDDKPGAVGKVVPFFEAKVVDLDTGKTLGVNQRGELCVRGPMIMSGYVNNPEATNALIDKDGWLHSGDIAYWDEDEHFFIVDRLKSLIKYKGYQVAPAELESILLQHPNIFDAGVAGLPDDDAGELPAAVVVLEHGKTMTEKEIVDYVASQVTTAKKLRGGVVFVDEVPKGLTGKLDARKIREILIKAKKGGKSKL
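Purified P. pyralis luciferase (10nM final) with 10uM D-luciferin and 10uM ATP (Km levels) in 50mM Tris acetate pH 7.5, 10mM Mg acetate, 0.01% Tween-20, 0.05% BSA; qHTS 6-point titration, ~60 µM downward; luminescence read.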
NPC1 promoter act: activators of NPC1 promoter | actives 2.4% (n = 320,000) | Potency, µM (series often up to 9.22 µM), for the others: at the highest dose activation, most hits filed as activators | Huh7 NPC1 promoter luciferase reporter, 24 h | AID 485313; note: % of control where 0% means no effect; nearly all actives have a fitted effect of over 60% in size
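In 1536-well qHTS, Huh7 cells harboring an NPC1 promoter–luciferase construct received compound for 24 h; activation was quantified by luminescence following luciferase reagent addition.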
ELG1 genotoxic: induces genotoxicity in HEK293T cells with luciferase-tagged ELG1; Potency, µM (titrated, usually from 46 µM), for the others: at the top dose activity change, positive = activation, hits mostly activators; HEK293T ELG1-luciferase reporter, luminescence, 16 h; actives 1.3% (n = 330,000); note: % of control where 0% means no effect; nearly all actives have a fitted effect of over 60% in size
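After overnight (16 hr) compound treatment at 37 °C, ELG1-luciferase HEK293T cells were lysed with ONE-Glo; luminescence quantified 30 min later at room temperature.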
KinaseGlo FLuc: Kinase-Glo luciferase inhibition (counter-screen) | Kinase-Glo luciferase, ATP luminescence, 8 min | Potency, µM (titrated, usually from 38.3 µM), for the others: at the highest dose activity change, negative = inhibition, actives largely listed as inhibitors | Q27757 | AID 1379 | actives 0.28% (n = 200,000); note: % is set by controls: 0 for no effect and ±100 for the full control effect; nearly all actives have a fitted effect of over 60% in size
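Luminescence was the read-out, taken after 8-minute incubation at ambient temperature. Luciferase turned over luciferin with 10 uM ATP in imidazole pH 7.2 buffer containing KCl, MgCl2, Tween 20 and BSA.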
Starred values were filed as active, the others as inactive; ? = inconclusive; · = not tested or not shown; [ ] = another dose, or the depositor's remark. Calls come from the whole dose curve; as a rule, active = well fitted curve in the direction sought with a large enough effect; inconclusive = small, poorly fitted or top-dose-only effect, or another doubt; inactive = no such curve, though single readings can be large; an effect the other way counts as inactive or inconclusive. Potency is the fitted concentration of half-maximal effect.

SMILES	SMN2 splice enh	Rab9 promoter act	FLuc modulator	NPC1 promoter act	ELG1 genotoxic	KinaseGlo FLuc
CCOC(=O)C(=Nc1ccc(Cl)cc1)NO	-3%	1%	1%	-1%	2%	0%
C=C(C(=O)c1ccccc1)C(CC(=O)c1ccccc1)c1ccccc1 (stereo not drawn)	-86%	-21%	-1%	-13%	-11%	6%
CC(C)C(=O)Nc1cccc(-c2cn3ccccc3n2)c1	-5%[1.84 µM]	17%	11µM*	12%	8%	-2%
COC(=O)CN(C)C(=O)c1ccc2nc(Cc3cccc(Cl)c3)oc2c1	·	3.5µM*	24µM*	2.8µM*	?	·
O=C(NCc1ccccn1)c1cc(-c2ccccc2)nc2ccccc12	-5%	1%	17µM*	-2%	-2%	-3%
COCCNc1nc(C)cc(-c2cc(-c3ccc(Cl)cc3)on2)n1	·	0%	15µM*	10%	0%	·
CCN(CC)c1ccc(-c2nn3c(-c4n[nH]c5c4CCC5)nnc3s2)cc1	4%	-13%	21µM*	-9%	1%	-6%
COc1cccc(C(=O)Nc2sc(C(C)C)cc2C(N)=O)c1OC	·	-2%	21µM*	-3%	-4%	·
CN(c1ccc(C(=O)NCCc2ccccc2)cc1)S(C)(=O)=O	14µM*	0.63µM*	5.4µM*	1.4µM*	1.6µM*	-13%
COc1ccc(/C=C2\SC(=O)N(CCNC(=O)C3CSC4(C)CCC(=O)N34)C2=O)cc1 (stereo not drawn)	·	17%	17µM*	15%	1%	·
CCCCNC(=O)c1ccc2c(c1)S(=O)(=O)c1ccccc1C2=O	·	-5%	15µM*	-4%	11%	·
CCN1C(=O)/C(=C/C=C2/Sc3ccccc3N2CCO)SC1=S	-48%	1%	-15%	0%	11%	?
CCSc1nnc2c(n1)OC(c1ccc(C)cc1)N(C(C)=O)c1ccccc1-2 (stereo not drawn)	-3%	·	-2%	·	·	·
Cc1ccc(C(=O)Nc2nnc(SCC(=O)N3CCCc4ccccc43)s2)cc1	?	0.32µM*	0.15µM*	?	?	-3%
CC(C)(C)c1ccc(C(=O)NC(=S)N2CCCC2)cc1	·	-7%[1.84 µM]	9.5µM*	4%	1%	·
O=C(N/N=C/c1ccco1)c1cc(-c2cccc(Br)c2)nc2ccccc12	-46%	0%	4.8µM*	0%	-1%	-1%
Cc1ccccc1-c1nnc(SCc2ccccc2F)o1	13µM*	3.5µM*	1.9µM*	3.2µM*	?	-10%
O=C(Nc1ccc(C(F)(F)F)cc1)c1ccccc1-n1cnnn1	·	1%	-2%	0%	0%	·
COc1ccc(Cc2nc3ccccc3n2CC(=O)N/N=C/c2ccccc2)cc1OC	-6%	0%	-2%	-2%	-3%	0%
COc1ccccc1CCn1c(N)cc(=O)[nH]c1=O	·	16%	-3%	-2%	1%	·
COc1ccc(N2C(=O)c3cc4ccccc4cc3C2=O)cc1	·	1%	0%	23%	-1%	·
Cc1ccc(-c2nnc(Nc3ccc(S(N)(=O)=O)cc3)c3ccccc23)cc1S(=O)(=O)N1CCOCC1	-5%	·	0%	·	·	·
N#Cc1cc2c(nc1SCC(=O)O)CCCCC2	·	0%	-5%	-6%	1%	·
CCOC(=O)c1ccc2c(c1)NCc1cccc(OC)c1O2	·	2.8µM*	5.4µM*	2.5µM*	?	·
COc1ccccc1NC(=O)N1CCCC1C(=O)NCc1ccccc1F (stereo not drawn)	6.3µM*	-8%	-2%	1%	13%	-5%
SMILES	SMN2 splice enh	Rab9 promoter act	FLuc modulator	NPC1 promoter act	ELG1 genotoxic	KinaseGlo FLuc
N/C(=N\OC(=O)c1ccc(Cl)c(Cl)c1)c1cccc(CSc2ccccn2)c1	·	?	8.5µM*	?	?	·
Fc1ccccc1N1CCN(c2nnc(C(F)(F)F)c3nnn(Cc4ccccc4)c23)CC1	5%	·	-1%	·	·	·
COc1ccc(C2=NN(C(=O)c3cccs3)C(O)(C(F)(F)F)C2)cc1 (stereo not drawn)	-23%	-4%	?	1%	-6%	-1%
NCCSS(=O)(=O)CCN	-8%[9.22 µM]	·	·	·	·	1%[7.66 µM]
CN(C)C1(CNC(=O)C2CCN(S(=O)(=O)c3c(Cl)cccc3Cl)CC2)CCCCC1	·	-2%	-1%	-4%	1%	·
CS/C(N)=N/N=C/c1ccc2c(c1)OCO2	·	2.8µM*	8.5µM*	?	?	·
COc1ccc(C)c2sc(=NC(=O)c3ccccc3)n(C)c12	11µM*	2.8µM*	2.1µM*	?	6.5µM*	13µM*
CC(=O)Nc1ccc(NC(=O)CSc2nnc(NC(=O)Cc3ccc(F)cc3)s2)cc1	·	2%	2%	7%	25%	·
Cc1ccc2c(c1)/C(=N/O)CCS2	-13%	-3%	-1%	0%	-1%	-3%
O=C(Nc1ccccc1)ON=C1CCCC1	20µM*	?	24µM*	26%	?	-19%
CSc1cccc(NC(=O)OC2CCCCCCCCCCC2)c1	-9%[9.22 µM]	-3%	?	-4%	-5%	-4%[7.66 µM]
N/C(=N\OC(=O)c1cccc(Cl)c1)c1cccnc1	11%	11%	6.7µM*	17%	10µM*	-14%
O=C(/C=C/c1ccccc1)N1CCC(Cc2ccccc2)CC1	·	30%	15µM*	23%	11%	·
O=C(Nc1ccon1)c1cnc2sccn2c1=O	·	12%	-20%	21%	1%	·
Cc1ccc(S(=O)(=O)N2CCCCC2)cc1NC(=O)c1nn(C)c(=O)c2ccccc12	·	-4%	0%	-5%	-3%	·
CCCC(C)NNC(=O)c1cc2ccccc2[nH]1 (stereo not drawn)	-6%	2%	0%	2%	9%	0%
COc1ccc(Nc2ncnc3c2cnn3-c2cccc(C)c2)cc1OC	·	-1%	-1%	-1%	0%	·
COc1ccc(-c2ccc(CNCc3ccccn3)o2)cc1Cl	·	-3%	?	-4%	8%	·
COc1ccc(C)cc1NC(=O)CN1CCCN(S(=O)(=O)c2ccc(Br)cc2)CC1	27%	0%	4%	-2%	-21%	·
Fc1ccc(N=Cc2ccc[nH]2)cc1	·	-4%	-9%	0%	1%	·
Cc1ccc(-n2nc(C)c3cc(C(=O)O)sc32)cc1	8%	-4%	19µM*	-1%	3%	-3%
Cc1ccc(NC(=O)N2CCc3cc(S(=O)(=O)N4CCC(C)CC4)ccc32)cc1	-3%	·	-4%	·	·	·
COc1ccc(CCNC(=O)C2CCCN(c3nn4c(=O)cc(C)nc4s3)C2)cc1OC (stereo not drawn)	9%	-2%	-3%	6%	-3%	0%
